# Measurements as given in the supplement of paper PMC3545927.
# Some of the results follow. No count for the full screen is at hand.
# Target: furin, P09958
# Test: furin cleavage Z-score vs untreated control; higher = more cleavage, active = 3.5 or more, inactive = 1 or less, 8 variable residues between constant flanks
# Summary of the method: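 Furin-free reactions served as the baseline for the cleavage Z-score, which is the log read count lowess-adjusted and scaled by median absolute deviation. Counts came from released DNA, adapter-tagged by PCR and sequenced. Purified furin had cut 8-mer peptides fused to a cDNA oligonucleotide on magnetic beads during 7.5, 15 or 30 min at 1:10 enzyme:substrate.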
# 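Also: purified furin at 1:10 enzyme:substrate in 50 mM HEPES pH 7.5.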
# Sequence of furin, P09958 (P09958 whole entry): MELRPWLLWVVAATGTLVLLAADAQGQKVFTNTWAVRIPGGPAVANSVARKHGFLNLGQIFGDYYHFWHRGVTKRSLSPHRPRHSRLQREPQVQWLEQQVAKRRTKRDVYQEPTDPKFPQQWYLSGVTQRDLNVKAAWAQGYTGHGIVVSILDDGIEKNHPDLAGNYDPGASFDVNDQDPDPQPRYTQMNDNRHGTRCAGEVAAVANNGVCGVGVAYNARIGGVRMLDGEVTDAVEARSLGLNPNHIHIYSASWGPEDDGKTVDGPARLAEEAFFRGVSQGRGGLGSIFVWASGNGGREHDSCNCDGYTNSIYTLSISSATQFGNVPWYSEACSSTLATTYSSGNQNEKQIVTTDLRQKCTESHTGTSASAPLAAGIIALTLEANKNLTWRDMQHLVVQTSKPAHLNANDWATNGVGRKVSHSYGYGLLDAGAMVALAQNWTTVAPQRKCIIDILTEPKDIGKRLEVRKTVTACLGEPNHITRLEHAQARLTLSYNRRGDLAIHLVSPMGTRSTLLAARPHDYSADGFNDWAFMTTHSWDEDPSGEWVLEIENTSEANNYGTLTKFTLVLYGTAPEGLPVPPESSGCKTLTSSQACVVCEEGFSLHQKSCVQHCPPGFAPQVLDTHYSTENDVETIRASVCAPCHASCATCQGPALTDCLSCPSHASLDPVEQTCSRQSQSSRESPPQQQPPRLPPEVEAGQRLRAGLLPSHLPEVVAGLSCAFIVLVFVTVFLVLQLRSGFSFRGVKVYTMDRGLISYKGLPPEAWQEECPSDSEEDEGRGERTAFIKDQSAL
Sequence,furin cleavage Z-score (7.5 min),furin cleavage Z-score (15 min),furin cleavage Z-score (30 min)
CAIYQCCDLDAGNASASA [HC1490],-1.27 (inactive),-0.493 (inactive),-0.515 (inactive)
CAPCTINYTIAGNASASA [HC470],-0.109 (inactive),-0.36 (inactive),-0.753 (inactive)
CAEFEVPCHRAGNASASA [HC2447],1.12,0.425 (inactive),0.814 (inactive)
CAEPARRRRLAGNASASA [FS-1193],3.5 (active),3.06,4.29 (active)
CAGRGRRRRLAGNASASA [FS-1204],0.638 (inactive),1.19,1.19
CALRQRRRRLAGNASASA [FS-1233],7.25 (active),8.53 (active),7.51 (active)
CASTVCSAHLAGNASASA [HC2510],0.637 (inactive),0.629 (inactive),0.755 (inactive)
CATCNRRKKEAGNASASA [FS-1492],0.181 (inactive),1.51,1.86
CASRVRTGRSAGNASASA [FS-1417],9.44 (active),9.57 (active),7.69 (active)
CAELSRTGRSAGNASASA [FS-22],3.94 (active),5.44 (active),5.19 (active)
CAALNRTGRSAGNASASA [FS-748],9.18 (active),11.6 (active),9.72 (active)
CAMLAEQFKQAGNASASA [HC1022],1.62,-0.39 (inactive),0.514 (inactive)
CAALNRRKKQAGNASASA [FS-747],3.62 (active),5.46 (active),3.99 (active)
CASCSSNVSVAGNASASA [HC1553],1.25,-0.606 (inactive),0.334 (inactive)
CAVVCCSDSYAGNASASA [HC2051],-1.19 (inactive),0.168 (inactive),-0.153 (inactive)
CAYGRRRRRSAGNASASA [FS-519],9.52 (active),10.7 (active),8.36 (active)
CAGRRLARGSAGNASASA [HC1254],3.43,4.7 (active),6.13 (active)
CAQDARRARSAGNASASA [FS-845],6 (active),7.49 (active),7.26 (active)
CAYGLRDARSAGNASASA [FS-900],-0.0484 (inactive),-0.398 (inactive),-0.0248 (inactive)
CAPYILKRGSAGNASASA [NG2],1.17,0.28 (inactive),0.586 (inactive)
CAEVPCHRGSAGNASASA [HC2396],0.0196 (inactive),1.61,1.87
CAGSCRRARSAGNASASA [FS-1333],8.24 (active),6.66 (active),7.27 (active)

Sequence,furin cleavage Z-score (7.5 min),furin cleavage Z-score (15 min),furin cleavage Z-score (30 min)
CAVAYQATVCAGNASASA [HC954],-0.525 (inactive),-0.292 (inactive),-0.577 (inactive)
CAMFDSSVLCAGNASASA [HC916],-1.5 (inactive),-1.04 (inactive),0.432 (inactive)
CADGRRFRQAAGNASASA [FS-1668],-1.15 (inactive),-1.53 (inactive),-0.448 (inactive)
CAICTTPCSGAGNASASA [HC1944],-1.41 (inactive),-0.982 (inactive),0.0737 (inactive)
CASTPCSVHLAGNASASA [HC2530],-0.933 (inactive),0.438 (inactive),1.38
CALHVWIPPLAGNASASA [HC589],1.25,1.42,0.509 (inactive)
CARSGRRRRSAGNASASA [FS-88],5.85 (active),5.32 (active),4.99 (active)
CAIPKRLRRSAGNASASA [FS-35],1.85,0.768 (inactive),1.2
CASRRRRARSAGNASASA [FS-872],8.77 (active),9.73 (active),7.27 (active)
CAAWRHRARSAGNASASA [HC1620],0.0962 (inactive),1.9,1.59
CAGRRRRHRSAGNASASA [FS-532],9.48 (active),10.3 (active),6.94 (active)
CARSGAPTYSAGNASASA [HC421],0.424 (inactive),-0.13 (inactive),-0.882 (inactive)
CARSGRSRSRAGNASASA [FS-1926],-0.645 (inactive),-0.505 (inactive),-1.41 (inactive)
CAPPRRLRRSAGNASASA [FS-841],5.16 (active),4.08 (active),3.48
CAILNAASLAAGNASASA [HC537],-1.87 (inactive),-0.982 (inactive),0.861 (inactive)
CATTPCYGSWAGNASASA [HC77],0.0798 (inactive),1.4,-0.0858 (inactive)
CALAHGVRVLAGNASASA [HC236],0.101 (inactive),1.37,0.879 (inactive)
CAPPWRLRRSAGNASASA [FS-1383],9.19 (active),9.31 (active),7.39 (active)
CARSTRDRRSAGNASASA [FS-1273],11.6 (active),13.1 (active),9.03 (active)
CAPTDPRRRSAGNASASA [HC215],0.57 (inactive),3.28,0.563 (inactive)
CAPPRRRARSAGNASASA [FS-72],11.2 (active),10.8 (active),7.57 (active)
CAPPRRRRRSAGNASASA [FS-948],8.33 (active),8.78 (active),7.37 (active)
